{
  "source": "PubChem BioAssay AID623994",
  "about": "(NMMLSC, 2012)",
  "note": "Potency and affinity values are given separately. Unmarked numbers belong to inactive results.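 The calls were made as follows: active = compounds whose fitted concentration for half the maximal dye retention is below 100 µM; inactive = the rest.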",
  "data": [
    {"molecular_target": "Multidrug resistance protein CDR2 (Candida albicans (strain SC5314 / ATCC MYA-2876)) (UniProt P78595)", "sequence (P78595 whole entry, looked up)": "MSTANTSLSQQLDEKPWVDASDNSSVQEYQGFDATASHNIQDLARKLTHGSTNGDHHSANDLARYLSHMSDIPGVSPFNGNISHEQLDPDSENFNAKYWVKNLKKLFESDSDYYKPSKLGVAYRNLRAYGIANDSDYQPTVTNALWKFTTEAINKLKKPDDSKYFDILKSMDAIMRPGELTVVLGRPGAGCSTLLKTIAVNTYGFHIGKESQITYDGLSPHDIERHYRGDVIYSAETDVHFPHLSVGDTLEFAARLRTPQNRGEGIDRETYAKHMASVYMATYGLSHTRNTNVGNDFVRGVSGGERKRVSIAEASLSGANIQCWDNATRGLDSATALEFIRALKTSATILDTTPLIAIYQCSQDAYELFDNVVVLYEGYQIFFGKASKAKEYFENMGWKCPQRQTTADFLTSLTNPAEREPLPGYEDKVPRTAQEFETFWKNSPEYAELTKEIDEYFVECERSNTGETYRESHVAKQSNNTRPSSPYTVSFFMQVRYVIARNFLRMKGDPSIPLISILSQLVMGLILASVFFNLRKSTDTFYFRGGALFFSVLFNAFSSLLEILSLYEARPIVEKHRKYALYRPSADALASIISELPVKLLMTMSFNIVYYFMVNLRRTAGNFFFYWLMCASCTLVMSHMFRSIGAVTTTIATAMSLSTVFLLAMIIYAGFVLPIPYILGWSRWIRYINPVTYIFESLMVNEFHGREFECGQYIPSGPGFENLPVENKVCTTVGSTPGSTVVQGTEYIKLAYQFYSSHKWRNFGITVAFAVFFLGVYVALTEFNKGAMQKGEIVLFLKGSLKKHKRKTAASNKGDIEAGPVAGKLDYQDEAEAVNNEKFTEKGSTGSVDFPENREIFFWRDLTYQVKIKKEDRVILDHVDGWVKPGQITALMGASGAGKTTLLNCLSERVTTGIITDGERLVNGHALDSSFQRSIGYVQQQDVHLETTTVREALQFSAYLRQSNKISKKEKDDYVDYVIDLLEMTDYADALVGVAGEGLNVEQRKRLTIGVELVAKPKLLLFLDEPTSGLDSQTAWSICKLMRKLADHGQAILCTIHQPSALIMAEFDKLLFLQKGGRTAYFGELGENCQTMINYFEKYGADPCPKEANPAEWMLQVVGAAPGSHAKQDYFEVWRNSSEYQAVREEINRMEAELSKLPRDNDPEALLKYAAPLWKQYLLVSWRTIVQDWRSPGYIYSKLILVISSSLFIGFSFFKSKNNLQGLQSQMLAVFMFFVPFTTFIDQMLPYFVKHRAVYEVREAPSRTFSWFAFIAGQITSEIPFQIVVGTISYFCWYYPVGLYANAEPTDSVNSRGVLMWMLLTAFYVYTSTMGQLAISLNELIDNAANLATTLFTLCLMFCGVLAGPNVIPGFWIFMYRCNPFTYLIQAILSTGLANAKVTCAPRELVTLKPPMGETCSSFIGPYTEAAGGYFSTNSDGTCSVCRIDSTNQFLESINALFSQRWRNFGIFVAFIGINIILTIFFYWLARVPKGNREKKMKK", "experiment": "blockers of Nile Red efflux by Candida CDR2 – S. cerevisiae AD1-8u, singleplex, Cherry Pick2 set, dose response (AID 623994)", "conditions": "S. cerevisiae AD1-8u expressing CaCDR2, Nile Red efflux; series mostly up to 100 µM; Nile Red retention, efflux inhibition: at the top concentration", "units": {"Nile Red retention, efflux inhibition": "%"}, "values": [
      {"smiles": "NC1=NC[C@H](Cc2ccc(O)cc2)N1CCc1cc(C(F)(F)F)cc(C(F)(F)F)c1", "Nile Red retention, efflux inhibition": 53},
      {"smiles": "CCCCCc1cc(=O)oc2c(C(CCN3CCCC(C)C3)c3ccc(N(C)C)cc3)c(OC)cc(OC)c12", "note": "(centres undefined)", "Nile Red retention, efflux inhibition": 369},
      {"smiles": "O=C(c1ccc2c(c1)OCO2)N1CCC2(CC1)Oc1ccc(F)cc1C(=O)C21CC(c2ccccc2)=NO1", "note": "(centres undefined)", "Nile Red retention, efflux inhibition": 0.1},
      {"smiles": "Cc1cc(C(=O)NC2CC(C)(C)Cc3c2cnn3-c2ccc(F)cc2)no1", "note": "(centres undefined)", "Nile Red retention, efflux inhibition": -1.63},
      {"smiles": "CC(C)C(=O)N1CCC2(CC1)Oc1ccc(F)cc1C(=O)C21CC(c2ccccc2)=NO1", "note": "(centres undefined)", "Nile Red retention, efflux inhibition": -0.13},
      {"smiles": "O=C1C(Cc2ccccc2)Nc2ncnc(N3CCN(c4ccccc4)CC3)c2N1Cc1ccccc1", "note": "(centres undefined)", "Nile Red retention, efflux inhibition": -2.8},
      {"smiles": "CCN(CC)CCC(c1ccc(N(C)C)cc1)c1c(OC)cc(OC)c2ccc(=O)oc12", "note": "(centres undefined)", "Nile Red retention, efflux inhibition": -7.51},
      {"smiles": "O=C(c1ccoc1)N1CCC2(CC1)Oc1ccc(F)cc1C(=O)C21CC(c2ccc(Cl)cc2)=NO1", "note": "(centres undefined)", "Nile Red retention, efflux inhibition": -6.86},
      {"smiles": "C[C@@]12C(=O)Nc3cc(F)c(F)cc3C(=O)N1[C@H]1c3cc(Cl)ccc3OC[C@@H]1[C@@H]2c1ccccc1", "Nile Red retention, efflux inhibition": 8.62},
      {"smiles": "CCc1ccc(C2=NN(c3ccc(S(N)(=O)=O)cc3)C(c3ccc(F)cc3)C2)cc1", "note": "(centres undefined)", "Nile Red retention, efflux inhibition": -3.46},
      {"smiles": "Cc1ccc(-c2c[n+](CC(=O)N3c4ccccc4Sc4ccccc43)c3n2CCC3)cc1", "Nile Red retention, efflux inhibition": -3.96},
      {"smiles": "CC(C)C(=O)N1CCC2(CC1)Oc1ccc(F)cc1C(=O)C21CC(c2ccc(Cl)cc2)=NO1", "note": "(centres undefined)", "Nile Red retention, efflux inhibition": -1.61},
      {"smiles": "NS(=O)(=O)c1ccc(N2N=C(c3ccc(Br)cc3)CC2c2ccc(F)cc2)cc1", "note": "(centres undefined)", "Nile Red retention, efflux inhibition": -3.65},
      {"smiles": "NS(=O)(=O)c1ccc(N2N=C(c3ccccc3)CC2c2ccc(F)cc2)cc1", "note": "(centres undefined)", "Nile Red retention, efflux inhibition": -1.19},
      {"smiles": "N#CC(C(=O)NCc1ccccc1)c1nc2ccccc2nc1N1CCCC1", "note": "(centres undefined)", "Nile Red retention, efflux inhibition": 1.13},
      {"smiles": "Cc1ccc(CNC(=O)C2CCC(CNc3nc(=S)[nH]c4ccccc34)CC2)cc1", "note": "(centres undefined)", "Nile Red retention, efflux inhibition": 6.63},
      {"smiles": "Cc1cc(C)c2sc(N(CCCN(C)C)C(=O)c3ccc(Br)s3)nc2c1", "Nile Red retention, efflux inhibition": 338},
      {"smiles": "CCCCCCCCCC[N+](C)(C)CC/C=C1/c2ccccc2Sc2ccc(Cl)cc21", "Nile Red retention, efflux inhibition": 1150},
      {"smiles": "NS(=O)(=O)c1ccc(N2N=C(c3ccccc3)CC2c2ccc(Br)cc2)cc1", "note": "(centres undefined)", "Nile Red retention, efflux inhibition": -8.16},
      {"smiles": "O=C(C[n+]1cc(-c2ccccc2)n2c1CCC2)N1c2ccccc2Sc2ccccc21", "Nile Red retention, efflux inhibition": -1.94},
      {"smiles": "O=C(/C=C/c1cccs1)N1CCC2(CC1)Oc1ccc(F)cc1C(=O)C21CC(c2ccccc2)=NO1", "note": "(centres undefined)", "Nile Red retention, efflux inhibition": 0.2},
      {"smiles": "COc1ccc(CCOC(=O)c2ccc(N)c([N+](=O)[O-])c2)cc1", "Nile Red retention, efflux inhibition": 212},
      {"smiles": "O=C(Nc1ccccc1)C1=C[C@@H](c2ccc(C(F)(F)F)cc2)C[C@@H](OCCCCO)O1", "Nile Red retention, efflux inhibition": 1.83},
      {"smiles": "O=C(C[n+]1cc(-c2ccc(F)cc2)n2c1CCC2)N1c2ccccc2Sc2ccccc21", "Nile Red retention, efflux inhibition": -4.27},
      {"smiles": "COc1ccc2nc(NC(=O)c3cccs3)sc2c1", "Nile Red retention, efflux inhibition": -2.84},
      {"smiles": "COc1cccc(N2CCN(C(=O)C3CCCN(c4ncnc5c4nc4n5CCCCC4)C3)CC2)c1", "note": "(centres undefined)", "Nile Red retention, efflux inhibition": -0.8},
      {"smiles": "COc1cc(OC)c2ccc(=O)oc2c1C(CCN1CCCCC1)c1ccc(N(C)C)cc1", "note": "(centres undefined)", "Nile Red retention, efflux inhibition": -0.86},
      {"smiles": "Cc1ccc(N2CCN(C(=O)C3CCCN(c4ncnc5c4nc4n5CCCCC4)C3)CC2)c(C)c1", "note": "(centres undefined)", "Nile Red retention, efflux inhibition": -0.59},
      {"smiles": "Nc1ccc(C(=O)OCCc2ccccc2)cc1", "Nile Red retention, efflux inhibition": -1.89}
    ]}
  ]
}
